# Results: the supplement of paper PMC8728848
# The full list was thinned out, with the strongest signals kept by preference.
# B1: CFEM-PPm (Pichia pastoris), F2QPV1 (protein)
# chain: AVATPPACLLACAAEVVKESSDCDALNNIQCICENEGSAIHACLESTCPDGLSSTALQSFEDVCE
# What was measured:
# Test in all cases: glycan array binding signal (z-score within array); higher = stronger binding
# Conditions in all cases: glycan notation: IUPAC condensed, linker removed
# [1] = biological target: Fuc(a1-2)Gal(b1-3)GlcNAc(b1-2)Man(a1-3)[Fuc(a1-2)Gal(b1-3)GlcNAc(b1-2)Man(a1-6)]Man(b1-4)GlcNAc(b1-4)GlcNAc
# Summary of the method: (§1)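 Columns mapping to the same glycan were averaged after glycan names were converted to IUPAC-condensed notation. The data come from 3228 arrays in the Consortium for Functional Glycomics database, limited to those with an available protein sequence. Binding is reported as a within-array Z-score averaged across arrays of one protein sequence and across linkers.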
# [2] = biological target: Fuc(a1-2)Gal(b1-4)GlcNAc(b1-3)GalNAc
# Summary of the method: as §1
# [3] = biological target: Fuc(a1-2)[GalNAc(a1-3)]Gal(b1-4)[Fuc(a1-3)]GlcNAc(b1-3)GalNAc
# Summary of the method: as §1
# Fuc(a1-3)GlcNAc = biological target: Fuc(a1-3)GlcNAc
# Summary of the method: as §1
# Gal(a1-2)Gal = biological target: Gal(a1-2)Gal
# Summary of the method: as §1
# [4] = biological target: Gal(a1-3)Gal(b1-3)GlcNAc(b1-2)Man(a1-3)[Gal(a1-3)Gal(b1-3)GlcNAc(b1-2)Man(a1-6)]Man(b1-4)GlcNAc(b1-4)GlcNAc
# Summary of the method: as §1
# [5] = biological target: Gal(a1-3)Gal(b1-3)[Fuc(a1-4)]GlcNAc(b1-2)Man(a1-3)[Gal(a1-3)Gal(b1-3)[Fuc(a1-4)]GlcNAc(b1-2)Man(a1-6)]Man(b1-4)GlcNAc(b1-4)GlcNAc
# Summary of the method: as §1
# [6] = biological target: Gal(a1-3)Gal(b1-4)GlcNAc(b1-3)GalNAc
# Summary of the method: as §1
# [7] = biological target: Gal(a1-3)Gal(b1-4)[Fuc(a1-3)]GlcNAc
# Summary of the method: as §1
# Gal(b1-3)Gal = biological target: Gal(b1-3)Gal
# Summary of the method: as §1
# Gal(b1-3)Gal(b1-4)GlcNAc = biological target: Gal(b1-3)Gal(b1-4)GlcNAc
# Summary of the method: as §1
# Gal(b1-3)GalNAc = biological target: Gal(b1-3)GalNAc
# Summary of the method: as §1
# [8] = biological target: Gal(b1-3)GalNAc(a1-3)[Fuc(a1-2)]Gal(b1-4)Glc
# Summary of the method: as §1
# [9] = biological target: Gal(b1-3)GalNAc(a1-3)[Fuc(a1-2)]Gal(b1-4)GlcNAc
# Summary of the method: as §1
# Gal(b1-3)GalNAc(b1-3)Gal = biological target: Gal(b1-3)GalNAc(b1-3)Gal
# Summary of the method: as §1
# [10] = biological target: Gal(b1-3)GalNAc(b1-4)Gal(b1-4)Glc
# Summary of the method: as §1
# [11] = biological target: Gal(b1-3)GlcNAc(b1-2)[Gal(b1-3)GlcNAc(b1-6)]Man(a1-6)[Gal(b1-3)GlcNAc(b1-2)Man(a1-3)]Man(b1-4)GlcNAc(b1-4)GlcNAc
# Summary of the method: as §1
# [12] = biological target: Gal(b1-3)GlcNAc(b1-3)Gal(b1-4)GlcNAc(b1-2)Man(a1-3)[Gal(b1-3)GlcNAc(b1-3)Gal(b1-4)GlcNAc(b1-2)Man(a1-6)]Man(b1-4)GlcNAc(b1-4)GlcNAc
# Summary of the method: as §1
# [13] = biological target: Gal(b1-3)GlcNAc(b1-3)Gal(b1-4)GlcNAc(b1-6)[Gal(b1-3)GlcNAc(b1-3)]Gal(b1-4)Glc
# Summary of the method: as §1
# [14] = biological target: Gal(b1-3)GlcNAc(b1-6)Gal(b1-4)GlcNAc
# Summary of the method: as §1
# [15] = biological target: Gal(b1-3)[Fuc(a1-4)]GlcNAc(b1-3)Gal(b1-3)[Fuc(a1-4)]GlcNAc
# Summary of the method: as §1
# [16] = biological target: Gal(b1-3)[Neu5Ac(a2-6)]GalNAc
# Summary of the method: as §1
# Gal(b1-4)Glc = biological target: Gal(b1-4)Glc
# Summary of the method: as §1
# Gal(b1-4)GlcNAc = biological target: Gal(b1-4)GlcNAc
# Summary of the method: as §1
# [17] = biological target: Gal(b1-4)GlcNAc(b1-3)Gal(b1-4)GlcNAc(b1-2)Man(a1-3)[Gal(b1-4)GlcNAc(b1-3)Gal(b1-4)GlcNAc(b1-2)Man(a1-6)]Man(b1-4)GlcNAc(b1-4)GlcNAc
# Summary of the method: as §1
# [18] = biological target: Gal(b1-4)GlcNAc(b1-3)Gal(b1-4)GlcNAc(b1-2)Man(a1-3)[Gal(b1-4)GlcNAc(b1-3)Gal(b1-4)GlcNAc(b1-2)Man(a1-6)]Man(b1-4)GlcNAc(b1-4)[Fuc(a1-6)]GlcNAc
# Summary of the method: as §1
# [19] = biological target: Gal(b1-4)GlcNAc(b1-3)Gal(b1-4)GlcNAc(b1-3)Gal(b1-4)GlcNAc(b1-3)Gal(b1-4)GlcNAc(b1-2)Man(a1-3)[Gal(b1-4)GlcNAc(b1-3)Gal(b1-4)GlcNAc(b1-3)Gal(b1-4)GlcNAc(b1-3)Gal(b1-4)GlcNAc(b1-2)Man(a1-6)]Man(b1-4)GlcNAc(b1-4)GlcNAc
# Summary of the method: as §1
# [20] = biological target: Gal(b1-4)GlcNAc(b1-3)Gal(b1-4)GlcNAc(b1-3)Gal(b1-4)GlcNAc(b1-3)Gal(b1-4)GlcNAc(b1-3)Gal(b1-4)GlcNAc(b1-2)Man(a1-3)[Gal(b1-4)GlcNAc(b1-3)Gal(b1-4)GlcNAc(b1-3)Gal(b1-4)GlcNAc(b1-3)Gal(b1-4)GlcNAc(b1-3)Gal(b1-4)GlcNAc(b1-2)Man(a1-6)]Man(b1-4)GlcNAc(b1-4)[Fuc(a1-6)]GlcNAc
# Summary of the method: as §1
# [21] = biological target: Gal(b1-4)GlcNAc(b1-6)[Gal(b1-3)]GalNAc
# Summary of the method: as §1
# [22] = biological target: Gal3S(b1-3)[Fuc(a1-4)]GlcNAc
# Summary of the method: as §1
# GalNAc(a1-3)GalNAc = biological target: GalNAc(a1-3)GalNAc
# Summary of the method: as §1
# [23] = biological target: GalNAc(b1-4)GlcNAc(b1-2)Man(a1-3)[GalNAc(b1-4)GlcNAc(b1-2)Man(a1-6)]Man(b1-4)GlcNAc(b1-4)GlcNAc
# Summary of the method: as §1
# [24] = biological target: GalNAc(b1-4)GlcNAc(b1-3)GalNAc(b1-4)GlcNAc
# Summary of the method: as §1
# GlcA(b1-6)Gal = biological target: GlcA(b1-6)Gal
# Summary of the method: as §1
# [25] = biological target: GlcNAc(a1-4)Gal(b1-4)GlcNAc
# Summary of the method: as §1
# [26] = biological target: GlcNAc(b1-3)Gal(b1-4)GlcNAc
# Summary of the method: as §1
# [27] = biological target: GlcNAc(b1-3)Gal(b1-4)GlcNAc(b1-6)[Gal(b1-3)]GalNAc
# Summary of the method: as §1
# [28] = biological target: GlcNAc(b1-3)Gal(b1-4)GlcNAc(b1-6)[GlcNAc(b1-3)Gal(b1-3)]GalNAc
# Summary of the method: as §1
# [29] = biological target: GlcNAc(b1-3)Gal(b1-4)GlcNAc(b1-6)[GlcNAc(b1-3)]Gal(b1-4)GlcNAc
# Summary of the method: as §1
# [30] = biological target: Kdn(a2-3)Gal(b1-4)[Fuc(a1-3)]GlcNAc
# Summary of the method: as §1
# [31] = biological target: Neu5Ac(a2-3)Gal(b1-4)GlcNAc(b1-2)Man(a1-3)[Neu5Ac(a2-3)Gal(b1-4)GlcNAc(b1-2)Man(a1-6)]Man(b1-4)GlcNAc(b1-4)GlcNAc
# Summary of the method: as §1
# [32] = biological target: Neu5Ac(a2-3)Gal(b1-4)GlcNAc(b1-3)Gal(b1-3)GlcNAc
# Summary of the method: as §1
# [33] = biological target: Neu5Ac(a2-3)Gal(b1-4)GlcNAc(b1-3)Gal(b1-4)GlcNAc(b1-3)GalNAc
# Summary of the method: as §1
# [34] = biological target: Neu5Ac(a2-3)Gal(b1-4)GlcNAc(b1-3)Gal(b1-4)GlcNAc(b1-6)[Gal(b1-3)]GalNAc
# Summary of the method: as §1
# [35] = biological target: Neu5Ac(a2-6)Gal(b1-4)GlcNAc(b1-2)Man(a1-3)Man(b1-4)GlcNAc(b1-4)GlcNAc
# Summary of the method: as §1
# [36] = biological target: Neu5Ac(a2-6)Gal(b1-4)GlcNAc(b1-2)Man(a1-3)[Man(a1-6)]Man(b1-4)GlcNAc(b1-4)GlcNAc
# Summary of the method: as §1
# [37] = biological target: Neu5Ac(a2-6)Gal(b1-4)GlcNAc(b1-2)Man(a1-6)[Man(a1-3)]Man(b1-4)GlcNAc(b1-4)GlcNAc
# Summary of the method: as §1
# [38] = biological target: Neu5Ac(a2-6)Gal(b1-4)GlcNAc(b1-3)[Neu5Ac(a2-6)Gal(b1-4)GlcNAc(b1-6)]GalNAc
# Summary of the method: as §1
# [39] = biological target: Neu5Ac(a2-6)GlcNAc(b1-4)GlcNAc(b1-4)GlcNAc
# Summary of the method: as §1
# [40] = biological target: Neu5Ac(a2-8)Neu5Ac(a2-3)Gal(b1-3)GalNAc(b1-4)[Neu5Ac(a2-3)]Gal(b1-4)Glc
# Summary of the method: as §1
# [41] = biological target: Neu5Ac(a2-8)Neu5Ac(a2-8)Neu5Ac(a2-8)Neu5Ac(a2-3)[GalNAc(b1-4)]Gal(b1-4)Glc
# Summary of the method: as §1
# [42] = biological target: Neu5Gc(b2-6)Gal(b1-4)GlcNAc
# Summary of the method: as §1
binder,measurement,setting,value
B1,glycan array binding signal (z-score),[1],-0.289
same,glycan array binding signal (z-score),[2],1.77
same,glycan array binding signal (z-score),[3],3.4
same,glycan array binding signal (z-score),Fuc(a1-3)GlcNAc,-0.301
same,glycan array binding signal (z-score),Gal(a1-2)Gal,-0.447
same,glycan array binding signal (z-score),[4],0.425
same,glycan array binding signal (z-score),[5],-0.006
same,glycan array binding signal (z-score),[6],-0.284
same,glycan array binding signal (z-score),[7],-0.203
same,glycan array binding signal (z-score),Gal(b1-3)Gal,5.41
same,glycan array binding signal (z-score),Gal(b1-3)Gal(b1-4)GlcNAc,6.22
same,glycan array binding signal (z-score),Gal(b1-3)GalNAc,3.57
same,glycan array binding signal (z-score),[8],0.271
same,glycan array binding signal (z-score),[9],0.224
same,glycan array binding signal (z-score),Gal(b1-3)GalNAc(b1-3)Gal,5.7
same,glycan array binding signal (z-score),[10],14.7
same,glycan array binding signal (z-score),[11],-0.203
same,glycan array binding signal (z-score),[12],-0.305
same,glycan array binding signal (z-score),[13],-0.017
same,glycan array binding signal (z-score),[14],-0.102
same,glycan array binding signal (z-score),[15],-0.034
same,glycan array binding signal (z-score),[16],7.18
same,glycan array binding signal (z-score),Gal(b1-4)Glc,-0.356
same,glycan array binding signal (z-score),Gal(b1-4)GlcNAc,-0.105
same,glycan array binding signal (z-score),[17],1.53
same,glycan array binding signal (z-score),[18],-0.026
same,glycan array binding signal (z-score),[19],-0.09
same,glycan array binding signal (z-score),[20],-0.233
same,glycan array binding signal (z-score),[21],1.67
same,glycan array binding signal (z-score),[22],-0.262
same,glycan array binding signal (z-score),GalNAc(a1-3)GalNAc,-0.194
same,glycan array binding signal (z-score),[23],0.149
same,glycan array binding signal (z-score),[24],-0.226
same,glycan array binding signal (z-score),GlcA(b1-6)Gal,2.41
same,glycan array binding signal (z-score),[25],-0.205
same,glycan array binding signal (z-score),[26],0.308
same,glycan array binding signal (z-score),[27],0.543
same,glycan array binding signal (z-score),[28],-0.173
same,glycan array binding signal (z-score),[29],-0.353
same,glycan array binding signal (z-score),[30],0.034
same,glycan array binding signal (z-score),[31],-0.218
same,glycan array binding signal (z-score),[32],-0.197
same,glycan array binding signal (z-score),[33],-0.282
same,glycan array binding signal (z-score),[34],0.598
same,glycan array binding signal (z-score),[35],-0.215
same,glycan array binding signal (z-score),[36],-0.253
same,glycan array binding signal (z-score),[37],-0.345
same,glycan array binding signal (z-score),[38],0.043
same,glycan array binding signal (z-score),[39],-0.354
same,glycan array binding signal (z-score),[40],0.442
same,glycan array binding signal (z-score),[41],-0.319
same,glycan array binding signal (z-score),[42],-0.034
